# Records with an inconclusive call do not appear. The source made the active and inactive calls. The call rests on the fitted dose curve; in most records, active means well fitted cell-killing curve with a large enough effect; inconclusive means small, poorly fitted or top-dose-only effect, or effect the other way; inactive means no such curve, though single readings can be large or run the other way.
# Experiment: Cell Viability - LYMP2-005 (AID 967)
# Settings: LYMP2-005 lymphoblastoid cell viability; series mostly up to 92.2 µM; activity change, negative = viability loss: at the top concentration
# Excerpt: NIH Chemical Genomics Center [NCGC]
# NIH Molecular Libraries Screening Centers Network [MLSCN]
# National Institutes of Environmental Health Sciences [NIEHS]
# National Toxicology Program [NTP]
# We have developed a 1536-well cell-based assay for quantitative high throughput screening (qHTS) against a number of cell lines to determine in vitro cytotoxicity of small molecules. This particular assay uses a human lymphoblastoid cell line (LYMP2-005) purchased from Coriell Institute for Medical Research.
# NCGC Assay Protocol Summary:
# The CellTiter-Glo luminescent cell viability assay (Promega) is a homogeneous method to measure the number of viable cells in culture. The end point readout of this assay is based on quantitation of intracellular ATP, an indicator of metabolic activity, using the luciferase reaction. Luciferase catalyzes the oxidation of beetle Luciferin to oxyluciferin and light in the presence of ATP. The luminescent signal is proportional to amount of ATP present.
# Using the CellTiter-Glo luminescent cell viability assay, the amount of cellular ATP was measured in the lymphoblastoid cell line with complete culture medium following compound treatment for 24 hours. The assay was performed in opaque white Kalypsys 1536-well plates. In the screen, tetraoctylammonium bromide was used as positive control. Library compounds were measured for their ability to cause acute toxicity in the cell line, as reflected by a decrease in intracellular ATP levels, in a concentration-dependent manner. […] AC50 values were determined from concentration-response data modeled with the standard Hill equation.
# qHTS protocol for CellTiter Glo lymphoblastoid cellular assay
# [Step] [Parameter] [Value] [Description]
# 1. Reagent; 5 uL; 2500 lymphoblastoid cells/well
# 2. Time; 5 hr; 37 C incubation
# 4. Controls; 23 nL; Tetraoctylammonium bromide 6.4pM to 92 uM
# 5. Time; 24 hr; 37 C incubation
# 6. Reagent; 5 uL; CellTiter Glo reagent
# 7. Time; 30 min; Room Temperature
# 8. Detection; Luminescence; Viewlux plate reader
# Keywords: cell viability, cytotoxicity, lymphoblastoid cell line, luminescence, NTPHTS, NTPHTS_NCGC, NIEHS, DSSTox, MLSMR, MLSCN, NIH Roadmap, qHTS, NCGC
row,SMILES,"activity change, negative = viability loss"
1,CCCCC(=O)N(C)C,11.7% (inactive)
2,C=C(C)C(=O)OCC(C)C,-13.2% (inactive)
3,CCOc1cc(OCC)c(C(C)=O)cc1OCC,-10.6% (inactive)
4,S=C([S-])NCCNC(=S)[S-].[Zn+2],-0.129% (inactive)
5,CC(=O)OCCC(C)C,11% (inactive)
6,C[C@@H]1CC2(OC3C[C@@]4(C)C5=CC[C@H]6C(C)(C)C(O[C@@H]7OC[C@@H](O)[C@H](O)[C@H]7O)CC[C@@]67C[C@@]57CC[C@]4(C)C31)OC(O)C1(C)OC21 (stereo not given in full),-2.14% (inactive)
7,Cc1cccc(Br)c1,9.74% (inactive)
8,O=C(O)c1ccccc1[N+](=O)[O-],26.2% (inactive)
9,CC(C)Nc1ccccc1,1.55% (inactive)
10,COc1ccccc1[N+](=O)[O-],2.5% (inactive)
11,Nc1ccc([N+](=O)[O-])c(N)c1,10.5% (inactive)
12,CC1CCC2CC1C2(C)C (stereo not given),-14.6% (inactive)
13,CCNc1cc(O)ccc1C,-22.2% (inactive)
14,CC(N)CN (stereo not given),15.1% (inactive)
15,O=C(O)c1ccc(Cl)cc1Cl,11.3% (inactive)
16,O=C(O)CNC(=O)c1ccc(CO)o1,-16.2% (inactive)
17,Cc1ccc(C)c([N+](=O)[O-])c1,-5.52% (inactive)
18,Cc1cccc2cccnc12,-5.63% (inactive)
19,COC(=O)c1ccccc1,-43% (inactive)
20,CCCCCCCN,8.34% (inactive)

row,SMILES,"activity change, negative = viability loss"
1,Cc1ccccc1Br,-5.98% (inactive)
2,CCN(CC)c1cccc(O)c1,2.06% (inactive)
3,Cc1ccc2cccnc2c1,7.37% (inactive)
4,O=C(O)c1cccc([N+](=O)[O-])c1,13.2% (inactive)
5,C1CCC2OC2C1 (stereo not given),9.15% (inactive)
6,NC(=O)NC(N)=O,-10.3% (inactive)
7,CCCCN(CCO)CCCC,12.5% (inactive)
8,O=C(O)CCSSCCC(=O)O,17.5% (inactive)
9,CCCCCCCCC,3.62% (inactive)
10,O=C1CCC(=O)O1,-1.35% (inactive)
11,Cc1c(N)cccc1N,0.18% (inactive)
12,CCOc1ccccc1N,-0.924% (inactive)
13,CC/C(C)=N/O,8.09% (inactive)
14,Cc1ccc(N(C)C)cc1,14.4% (inactive)
15,O=[N+]([O-])c1ccccc1CCO,-0.479% (inactive)
16,C=C(C)C(=O)OCCCCCC,1.69% (inactive)
17,Cc1ccccc1C(=O)O,-2.36% (inactive)
18,CCOc1cccc(N)c1,6.29% (inactive)
19,COc1cccc2sc(N)nc12,9.85% (inactive)
20,CC(C)CCOC(=O)/C=C/c1ccccc1,-2.6% (inactive)
